# PubChem BioAssay
# Active and inactive are the calls of the source.
# What was measured:
# [1] = tested on: PRMT1 (protein arginine N-methyltransferase 1); test: PRMT1 binders on small-molecule microarrays, primary screen, biochemical, small-molecule microarray, 635 nm fluorescence (AID 1088); settings: small-molecule microarray binding, higher = more signal;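 further: binding of Prmt1 protein to compounds spotted on small-molecule microarray slides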
# [2] = yeast growth modulation, basal conditions, primary screen, YJM789 clinical isolate, OD600, 24 h (AID 1089);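 further: growth of clinical yeast isolate S. cerevisiae YJM 789 seeded 1000 cells per well; test concentration not given here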; settings: S. cerevisiae YJM789 growth, higher = more signal, called active from +8 up or from −8 down
# [3] = fission yeast growth modulation, primary screen, strain 972, OD600, 24 h, no modulator (AID 1090);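 further: basal condition with compound alone and no growth modifier present; test concentration not given here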; settings: S. pombe 972 growth, higher = more signal, called active from +8 up or from −8 down
# [4] = S. cerevisiae growth modulation with rapamycin, primary screen, strain BY4716, OD600, 96 h (AID 1091); settings: higher = more signal, called active from +8 up or from −8 down; further: test concentration not given here
# [5] = molecular target: Torsin-1A-interacting protein 2 (Homo sapiens) (UniProt Q8NFQ8); test: LULL1 binders on small-molecule microarray, primary screen, cell lysate, human LULL1 lysate, 635/667 nm fluorescence (AID 1092); settings: hLULL1 lysate binding, 635 nm fluorescence, higher = more signal;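 further: probe is lysate of COS7 cells overexpressing human LULL1; score merges per-feature 667 nm fluorescence with signal-to-noise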
# [6] = E. coli growth modulation, two-sided OD650, primary screen, E. coli filamentation project, strain DRC41, 24 h (AID 1093); settings: OD650, 24 h, higher = more signal, called active from +8 up or from −8 down;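 further: MC1000 strain lacking acrAB efflux and sulA so SOS filamentation is blocked; test concentration not given here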
# [7] = small-molecule microarray binders of probe aLefty2, primary screen, biochemical, biotinylated probe, 635/667 nm fluorescence (AID 1094); settings: higher = more signal;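 further: score merges spot fluorescence near 667 nm with spot signal-to-noise ratio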
# [8] = tested on: Noggin (protein binding on small-molecule microarray); test: Noggin binders on small-molecule microarray, primary screen, biochemical, 635/667 nm fluorescence (AID 1095); settings: 635 nm fluorescence, higher = more signal;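 further: score merges 667 nm feature fluorescence with signal to noise over triplicate slides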
# [9] = molecular target: Neurogenic locus notch homolog protein 3 (Homo sapiens) (UniProt Q9UM47); test: NOTCH3 binders on small-molecule microarray, primary screen, biochemical, 635/667 nm fluorescence (AID 1096); settings: NOTCH3 binding, 635 nm fluorescence, higher = more signal
# [10] = small-molecule microarray binders of probe aEGFR, primary screen, biochemical, biotinylated probe, 635/667 nm fluorescence (AID 1097); settings: higher = more signal;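 further: probe is a biotinylated anti-EGFR antibody binding compounds printed on slides; score combines fluorescence near 667 nm and signal to noise of each spot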
# [11] = tested on: Plasmodium falciparum Sir2 (PF13_0152, Sir2A); test: pfSir2 binders on small-molecule microarrays, primary screen, biochemical, small-molecule microarray, 635 nm fluorescence (AID 1098); settings: small-molecule microarray binding, fluorescence 635 nm; higher = more signal;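 further: score merges spot fluorescence intensity with its signal-to-noise ratio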
# [12] = small-molecule microarray binders of probe aDKK1, primary screen, biochemical, biotinylated probe, 635/667 nm fluorescence (AID 1099); settings: higher = more signal;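 further: score merges 667nm spot fluorescence with signal to noise across triplicate slides; reference of the scale not given here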
# [13] = small-molecule microarray binders of probe aCHRDL2, primary screen, biochemical, biotinylated probe, 635/667 nm fluorescence (AID 1100); settings: higher = more signal
# [14] = splicing luciferase reporter signal modulators, primary screen, spliceosome inhibition project, cell-based, HEK293, splice +/- reporter (AID 1101); settings: luminescence, 24 h, higher = more signal, called active from +8 up or from −8 down;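 further: HEK293 cells carrying a splicing-competent luciferase reporter gene; test concentration not given here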
# [15] = molecular target: Fibroblast growth factor 10 (Homo sapiens) (UniProt O15520); test: FGF10 binders on small-molecule microarrays, primary screen, biochemical, small-molecule microarray, 635 nm fluorescence (AID 1102); settings: FGF10 binding, fluorescence 635 nm, higher = more signal
# [16] = tested on: glycogen synthase kinase-3 (GSK3A per assay name; protocol says GSK3B); test: GSK3 binders on small-molecule microarrays, primary screen, biochemical, small-molecule microarray, 635 nm fluorescence, GSK3A (AID 1103); settings: small-molecule microarray binding, fluorescence 635 nm; higher = more signal; further: the record names both GSK3A and GSK3B
# [17] = molecular target: Epidermal growth factor receptor (Homo sapiens) (UniProt P00533); test: EGFR binders on small-molecule microarrays, primary screen, biochemical, small-molecule microarray, 635 nm fluorescence (AID 1104); settings: EGFR binding, higher = more signal;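 further: score merges 667 nm emission intensity with spot signal to noise over triplicate slides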
# [18] = molecular target: Follistatin-related protein 3 (Homo sapiens) (UniProt O95633); test: FSTL3 binders on small-molecule microarrays, primary screen, biochemical, small-molecule microarray, 635 nm fluorescence (AID 1105); settings: FSTL3 binding, higher = more signal;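 further: score merges emission near 667 nm and signal to noise per printed spot across three slides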
# [19] = molecular target: Dickkopf-related protein 1 (Homo sapiens) (UniProt O94907); test: DKK1 binders on small-molecule microarrays, primary screen, biochemical, small-molecule microarray, 635 nm fluorescence scan (AID 1106); settings: DKK1 binding, higher = more signal;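 further: score merges emission near 667 nm with signal to noise over three replicate slides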
# [20] = tested on: Inhibin beta A chain (activin A); test: INHBA (activin A) binders on microarrays, primary screen, biochemical, small-molecule microarray, 635 nm fluorescence scan (AID 1107); settings: small-molecule microarray binding, higher = more signal;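 further: mouse activin A protein probed at 4.33 µg/mL on printed slides; score merges bound-protein fluorescence near 667 nm with spot signal-to-noise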
# Follistatin-related protein 3 (Homo sapiens), sequence (O95633 whole entry, looked up): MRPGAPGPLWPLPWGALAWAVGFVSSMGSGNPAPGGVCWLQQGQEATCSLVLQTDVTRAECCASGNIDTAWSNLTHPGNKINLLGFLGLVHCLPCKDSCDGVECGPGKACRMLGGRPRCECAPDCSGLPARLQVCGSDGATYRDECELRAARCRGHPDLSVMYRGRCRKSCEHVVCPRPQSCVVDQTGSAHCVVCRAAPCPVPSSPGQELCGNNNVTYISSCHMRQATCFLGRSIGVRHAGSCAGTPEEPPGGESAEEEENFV
# Neurogenic locus notch homolog protein 3 (Homo sapiens), sequence (Q9UM47 whole entry, looked up): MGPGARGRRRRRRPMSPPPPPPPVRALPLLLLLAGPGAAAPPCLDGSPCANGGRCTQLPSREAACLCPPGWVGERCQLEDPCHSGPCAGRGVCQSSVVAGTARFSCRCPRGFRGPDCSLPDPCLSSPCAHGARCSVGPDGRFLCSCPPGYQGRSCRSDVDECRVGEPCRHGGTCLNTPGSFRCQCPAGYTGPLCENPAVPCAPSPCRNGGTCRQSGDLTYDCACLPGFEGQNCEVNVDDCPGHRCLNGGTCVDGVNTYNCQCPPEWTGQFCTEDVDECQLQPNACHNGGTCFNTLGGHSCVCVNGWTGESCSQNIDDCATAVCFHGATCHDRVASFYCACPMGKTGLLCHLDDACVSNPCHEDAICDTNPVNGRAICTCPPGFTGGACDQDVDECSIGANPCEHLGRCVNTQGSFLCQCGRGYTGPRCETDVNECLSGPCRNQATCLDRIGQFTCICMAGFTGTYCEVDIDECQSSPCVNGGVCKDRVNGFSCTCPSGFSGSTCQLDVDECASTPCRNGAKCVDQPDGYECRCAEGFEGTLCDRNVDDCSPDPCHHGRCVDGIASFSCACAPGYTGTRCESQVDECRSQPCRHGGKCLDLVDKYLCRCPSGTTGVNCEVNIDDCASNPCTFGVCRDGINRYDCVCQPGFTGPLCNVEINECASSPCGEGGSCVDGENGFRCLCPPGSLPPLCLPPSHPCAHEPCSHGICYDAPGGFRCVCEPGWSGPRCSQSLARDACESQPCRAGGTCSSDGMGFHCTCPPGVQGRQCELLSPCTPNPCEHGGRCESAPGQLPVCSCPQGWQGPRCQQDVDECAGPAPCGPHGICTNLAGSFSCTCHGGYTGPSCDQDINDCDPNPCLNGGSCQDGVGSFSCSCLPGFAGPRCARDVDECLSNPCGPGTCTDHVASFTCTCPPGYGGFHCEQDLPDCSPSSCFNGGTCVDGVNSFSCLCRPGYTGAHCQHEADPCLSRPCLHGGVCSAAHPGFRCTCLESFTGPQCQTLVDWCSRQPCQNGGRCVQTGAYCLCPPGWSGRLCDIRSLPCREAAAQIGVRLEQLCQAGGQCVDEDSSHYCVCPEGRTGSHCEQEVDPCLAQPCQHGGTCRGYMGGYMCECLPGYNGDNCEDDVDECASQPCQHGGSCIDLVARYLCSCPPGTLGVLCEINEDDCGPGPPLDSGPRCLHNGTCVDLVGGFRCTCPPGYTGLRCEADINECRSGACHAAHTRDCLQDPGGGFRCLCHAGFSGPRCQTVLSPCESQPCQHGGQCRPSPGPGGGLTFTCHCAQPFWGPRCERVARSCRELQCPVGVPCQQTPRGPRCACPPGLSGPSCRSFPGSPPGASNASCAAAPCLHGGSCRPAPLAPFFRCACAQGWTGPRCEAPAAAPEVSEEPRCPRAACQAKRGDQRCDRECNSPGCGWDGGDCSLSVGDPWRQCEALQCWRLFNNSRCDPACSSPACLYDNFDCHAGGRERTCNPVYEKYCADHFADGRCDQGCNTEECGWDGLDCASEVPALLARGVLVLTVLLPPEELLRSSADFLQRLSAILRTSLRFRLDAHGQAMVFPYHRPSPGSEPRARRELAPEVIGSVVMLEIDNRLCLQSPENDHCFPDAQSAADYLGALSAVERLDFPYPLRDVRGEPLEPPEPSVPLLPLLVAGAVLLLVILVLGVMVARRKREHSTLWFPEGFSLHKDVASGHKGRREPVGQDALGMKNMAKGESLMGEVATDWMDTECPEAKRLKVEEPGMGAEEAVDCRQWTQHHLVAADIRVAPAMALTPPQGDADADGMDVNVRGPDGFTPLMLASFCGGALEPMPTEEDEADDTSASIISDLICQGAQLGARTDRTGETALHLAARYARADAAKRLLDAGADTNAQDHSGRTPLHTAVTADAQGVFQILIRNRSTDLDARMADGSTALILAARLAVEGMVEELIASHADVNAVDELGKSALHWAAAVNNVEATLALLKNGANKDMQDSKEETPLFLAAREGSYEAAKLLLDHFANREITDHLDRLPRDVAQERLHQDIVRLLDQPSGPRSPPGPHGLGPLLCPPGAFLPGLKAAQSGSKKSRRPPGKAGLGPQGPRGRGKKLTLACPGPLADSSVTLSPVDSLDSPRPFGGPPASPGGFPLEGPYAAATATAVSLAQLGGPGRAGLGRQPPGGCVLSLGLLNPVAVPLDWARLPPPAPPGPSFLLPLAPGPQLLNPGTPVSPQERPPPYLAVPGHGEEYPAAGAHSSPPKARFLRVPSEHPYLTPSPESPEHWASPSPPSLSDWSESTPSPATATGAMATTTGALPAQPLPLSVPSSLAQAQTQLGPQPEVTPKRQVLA
# Epidermal growth factor receptor (Homo sapiens), sequence (P00533 whole entry, looked up): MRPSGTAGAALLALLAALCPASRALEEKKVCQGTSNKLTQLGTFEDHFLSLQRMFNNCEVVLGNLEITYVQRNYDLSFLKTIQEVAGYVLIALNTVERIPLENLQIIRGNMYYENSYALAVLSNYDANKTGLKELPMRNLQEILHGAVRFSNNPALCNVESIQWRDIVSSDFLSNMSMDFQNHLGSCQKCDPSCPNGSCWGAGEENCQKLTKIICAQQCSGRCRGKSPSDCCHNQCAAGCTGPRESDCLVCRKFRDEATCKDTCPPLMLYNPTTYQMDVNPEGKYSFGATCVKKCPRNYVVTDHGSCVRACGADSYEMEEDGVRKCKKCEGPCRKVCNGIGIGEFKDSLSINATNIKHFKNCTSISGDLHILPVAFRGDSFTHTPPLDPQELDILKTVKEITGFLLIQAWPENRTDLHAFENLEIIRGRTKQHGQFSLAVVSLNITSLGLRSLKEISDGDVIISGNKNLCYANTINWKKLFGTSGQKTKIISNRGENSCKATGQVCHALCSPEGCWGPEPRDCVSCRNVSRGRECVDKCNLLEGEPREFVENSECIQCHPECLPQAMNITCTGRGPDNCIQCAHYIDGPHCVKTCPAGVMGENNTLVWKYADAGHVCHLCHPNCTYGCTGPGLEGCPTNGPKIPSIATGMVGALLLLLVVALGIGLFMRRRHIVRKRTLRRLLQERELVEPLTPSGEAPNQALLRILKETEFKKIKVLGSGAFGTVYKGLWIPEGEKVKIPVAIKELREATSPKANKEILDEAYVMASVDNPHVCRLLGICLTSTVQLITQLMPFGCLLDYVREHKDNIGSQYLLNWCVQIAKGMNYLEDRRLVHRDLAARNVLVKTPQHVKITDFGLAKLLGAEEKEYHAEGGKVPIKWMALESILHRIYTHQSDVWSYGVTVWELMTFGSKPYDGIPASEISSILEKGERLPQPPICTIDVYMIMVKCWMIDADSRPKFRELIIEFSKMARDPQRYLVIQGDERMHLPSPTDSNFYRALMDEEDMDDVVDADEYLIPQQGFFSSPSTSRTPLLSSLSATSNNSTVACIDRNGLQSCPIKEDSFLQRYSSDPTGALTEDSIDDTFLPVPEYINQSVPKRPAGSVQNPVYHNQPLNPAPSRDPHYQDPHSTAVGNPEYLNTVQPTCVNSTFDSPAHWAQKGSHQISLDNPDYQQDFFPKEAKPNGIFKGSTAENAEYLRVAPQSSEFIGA
# Torsin-1A-interacting protein 2 (Homo sapiens), sequence (Q8NFQ8 whole entry, looked up): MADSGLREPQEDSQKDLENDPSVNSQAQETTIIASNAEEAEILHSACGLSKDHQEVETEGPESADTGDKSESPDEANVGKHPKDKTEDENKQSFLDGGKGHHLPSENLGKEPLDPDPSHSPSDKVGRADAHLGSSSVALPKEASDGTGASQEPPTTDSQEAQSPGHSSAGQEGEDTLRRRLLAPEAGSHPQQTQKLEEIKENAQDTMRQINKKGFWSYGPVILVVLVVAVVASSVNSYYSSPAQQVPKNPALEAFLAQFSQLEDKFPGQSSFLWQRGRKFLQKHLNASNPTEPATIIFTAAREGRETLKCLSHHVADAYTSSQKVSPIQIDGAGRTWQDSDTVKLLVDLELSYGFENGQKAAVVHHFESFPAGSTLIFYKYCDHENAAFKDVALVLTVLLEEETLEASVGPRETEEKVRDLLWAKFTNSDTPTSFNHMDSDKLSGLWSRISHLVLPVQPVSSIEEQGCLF
# Fibroblast growth factor 10 (Homo sapiens), sequence (O15520 whole entry, looked up): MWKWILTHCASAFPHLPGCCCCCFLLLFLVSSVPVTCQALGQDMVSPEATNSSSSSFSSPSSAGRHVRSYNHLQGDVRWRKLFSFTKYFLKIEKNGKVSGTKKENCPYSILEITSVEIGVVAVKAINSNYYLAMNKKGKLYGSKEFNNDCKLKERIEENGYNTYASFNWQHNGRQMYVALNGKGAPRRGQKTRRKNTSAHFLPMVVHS
# Dickkopf-related protein 1 (Homo sapiens), sequence (O94907 whole entry, looked up): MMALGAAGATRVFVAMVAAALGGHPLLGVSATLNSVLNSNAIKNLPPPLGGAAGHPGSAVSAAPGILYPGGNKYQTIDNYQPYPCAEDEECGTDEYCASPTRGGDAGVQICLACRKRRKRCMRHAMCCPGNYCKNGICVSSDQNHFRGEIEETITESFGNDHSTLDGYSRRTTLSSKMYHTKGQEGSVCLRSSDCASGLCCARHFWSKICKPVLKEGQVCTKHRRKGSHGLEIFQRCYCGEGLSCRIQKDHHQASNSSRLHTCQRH
SMILES,composite z-score [1],z-score [2],z-score [3],z-score [4],composite z-score [5],z-score [6],composite z-score [7],composite z-score [8],composite z-score [9],composite z-score [10],composite z-score [11],composite z-score [12],composite z-score [13],z-score [14],composite z-score [15],composite z-score [16],composite z-score [17],composite z-score [18],composite z-score [19],composite z-score [20]
COC(=O)c1c2oc(c1C(=O)OC)C(=O)N1CCC[C@H]1Cn1nncc1CN(Cc1ccccc1)C(=O)N[C@H](CO)CC2,0.97,0.955 (inactive),-0.086 (inactive),0.613 (inactive),0.983,1.24 (inactive),-0.116,0.743,0.2,0.471,0.614,-0.304,-0.0048,0.733 (inactive),0.627,-0.103,0.327,-0.0361,-0.113,0.309
COCCCNC(=O)[C@@]1(Sc2ccc(C)cc2)CC(=O)N(Cc2ccccc2Cl)[C@@H]1c1ccc(CO)cc1I,-0.76,-0.89 (inactive),-2.01 (inactive),0.0449 (inactive),1.04,0.668 (inactive),-0.0654,-0.691,-0.318,-0.249,0.515,0.0057,0.791,-0.529 (inactive),-0.668,-1.05,-1.29,-0.491,-1.12,0.45
COc1ccc([Si](C)(C)[C@@H]2[C@@H](CCn3cc([C@H](O)c4ccccc4)nn3)O[C@]3(C(=O)N(c4ccccc4)c4ccccc43)[C@H]2C)cc1,1.11,-0.613 (inactive),-0.101 (inactive),1.43 (inactive),0.986,1.15 (inactive),-0.0998,0.431,0.281,-0.0452,0.548,-0.016,-0.142,-1.18 (inactive),0.23,-0.15,-0.302,0.115,0.181,0.372
COc1ccc([Si](C)(C)[C@H]2[C@H](CCO)O[C@@]3(C(=O)N(Cc4ccc(N5C(=O)c6ccccc6Oc6ccccc65)cc4)c4ccccc43)[C@@H]2C)cc1,0.263,2.1 (inactive),-1.25 (inactive),22.7 (active),0.822,0.511 (inactive),0.0004,-1.01,-0.532,0.0125,0.094,-0.0509,0.477,-0.964 (inactive),-0.94,-1.96,-0.732,-1.25,-1.02,-0.917
CO[C@H]1O[C@H](CO)[C@@H](OC(=O)Nc2ccc(C#N)cc2)[C@@H]2OC(=O)[C@H](Cc3cccc(Br)c3)C/C=C/C[C@@H](Cc3cccc(Br)c3)C(=O)O[C@@H]12,1.24,0.471 (inactive),0.0261 (inactive),27.2 (active),1.26,0.27 (inactive),0.212,0.432,0.733,0.11,0.717,0.617,0.534,1.5 (inactive),0.788,-0.037,0.223,0.707,0.336,-0.247
CCOC(=O)C1=CCC(c2ccccc2)N(S(=O)(=O)c2ccc([N+](=O)[O-])cc2)C1 (stereo not given),-0.411,0.687 (inactive),0.668 (inactive),1.25 (inactive),1.33,-0.319 (inactive),-0.0081,-0.578,0.0968,0.0506,-0.0755,0.36,0.507,-0.33 (inactive),-0.16,0.265,0.0475,0.163,-0.115,0.918
CO[C@H]1O[C@H](CO)[C@@H](OC(=O)c2ccc(Br)cc2)[C@@H]2OC(=O)[C@H](Cc3ccccc3)C/C=C/C[C@@H](Cc3ccccc3)C(=O)O[C@@H]12,0.965,-1.92 (inactive),-1.19 (inactive),0.161 (inactive),1.63,2.14 (inactive),0.13,0.413,0.181,-0.176,1.14,-0.407,0.0962,-0.511 (inactive),0.583,0.186,0.287,0.435,0.214,1.24
O=C1C2C=CC(C(O)c3ccc4c(c3)OCO4)N(Nc3ccccc3)C2C(=O)N1c1ccccc1 (stereo not given),1.46,-0.293 (inactive),0.292 (inactive),0.593 (inactive),3.05,-0.784 (inactive),0.266,-0.0526,1.1,0.11,1.41,0.45,1.09,0.243 (inactive),0.781,-0.157,-0.0637,0.71,-0.541,0.477
CC1(C)C(=O)C(c2ccccc2)=C2CN3C(=O)N(CCc4ccccc4)C(=O)C3(Cc3ccc(F)cc3)C=C21 (stereo not given),-0.203,0.54 (inactive),0.921 (inactive),6.84 (inactive),2.52,-2 (inactive),0.428,-0.459,0.337,0.133,0.251,1.19,1.24,-0.274 (inactive),-0.236,-0.556,-0.554,-0.0423,-1.11,0.958
CN(C)C(=O)[C@]1(CCS(=O)(=O)c2ccccc2)N=C(c2ccc(OCCCO)cc2)O[C@@H]1c1ccccc1,1.42,-0.897 (inactive),-0.804 (inactive),4.54 (inactive),3.57,0.29 (inactive),0.0943,0.577,1.01,0.127,1.45,0.483,0.515,-0.621 (inactive),1.48,1.26,-0.0269,0.552,-0.323,0.82
CN1C(=O)C2C=CC(C(O)c3cc(C(F)(F)F)cc(C(F)(F)F)c3)N(Nc3ccccc3)C2C1=O (stereo not given),0.237,-0.506 (inactive),-0.714 (inactive),-0.785 (inactive),3.85,-0.565 (inactive),-0.194,0.325,0.377,-0.155,0.395,-0.224,0.0811,1.37 (inactive),0.0307,-0.107,-0.0397,-0.247,-0.887,0.0638
O=C(N1CCOCC1)[C@@]1(CCS(=O)(=O)c2ccccc2)N=C(c2ccc(OCCCO)cc2)O[C@H]1c1ccccc1,1.44,0.487 (inactive),0.395 (inactive),-0.0156 (inactive),3.56,0.746 (inactive),0.352,0.136,1.15,0.156,1.64,1.42,1.33,2.21 (inactive),0.646,1.22,-0.412,0.424,-0.383,0.382
Cc1ccc(S[C@]2(C(=O)NC(C)C)CC(=O)N(C(C)C)[C@@H]2c2ccc(CO)cc2I)cc1,0.841,-0.466 (inactive),-0.222 (inactive),-0.294 (inactive),1.53,0.529 (inactive),-0.0654,-0.337,-0.196,-0.144,0.476,0.0345,0.706,-0.714 (inactive),-0.101,-0.498,-0.56,0.298,-0.484,0.904
CN(C)C(=O)[C@@]1(CCC(=O)OC(C)(C)C)N=C(c2ccc(OCCCO)cc2)O[C@H]1c1ccccc1CN=[N+]=[N-],1.51,-0.142 (inactive),0.245 (inactive),-1.11 (inactive),3.83,0.488 (inactive),0.047,0.968,0.599,-0.0238,1.6,0.473,0.724,0.277 (inactive),0.965,-0.416,-0.341,0.442,-0.695,-0.0415
Cc1ccccc1C(O)C1C=CC2C(=O)NC(=O)C2N1Nc1ccc(Cl)cc1Cl (stereo not given),0.528,-2.09 (inactive),-2.81 (inactive),0.797 (inactive),2.27,-1.24 (inactive),0.106,0.287,0.765,-0.125,1.21,0.629,0.751,0.812 (inactive),0.904,0.332,0.207,0.511,0.0925,1.18
[N-]=[N+]=NCc1ccccc1C[C@@]1(C(=O)N2CCCCC2)N=C(c2ccc(OCCCO)cc2)O[C@@H]1c1ccccc1CN=[N+]=[N-],1.28,-0.364 (inactive),0.78 (inactive),25.9 (active),2.46,0.76 (inactive),0.154,-0.147,0.278,-0.0833,0.649,0.453,1.07,-0.4 (inactive),0.375,0.962,-0.0197,-0.0105,0.287,0.964
CCCC=C(CCC)[C@@H](NC(=O)CCc1ccccc1)c1ccc(C(F)(F)F)cc1,1.1,-0.296 (inactive),-1.19 (inactive),0.654 (inactive),3.4,-0.604 (inactive),0.201,0.0368,1.12,-0.0423,1.08,0.256,0.995,-1.57 (inactive),0.527,1.28,0.0694,0.574,-0.429,0.724
CC(C)[C@H]1NC(=O)[C@@]23C(=O)N[C@@H](Cc4ccccc4)C2[C@H](C)[C@@]2(C)O[C@H]2C3/C=C/C/C=C\CNC(=O)[C@H](Cc2ccccc2)NC1=O (stereo not given in full),1.53,-0.155 (inactive),-0.228 (inactive),0.246 (inactive),2.68,0.317 (inactive),-0.052,0.877,1.08,0.0354,0.205,-0.38,-0.481,0.0723 (inactive),1.37,1.08,0.512,1.44,0.336,1.12
COC(=O)C(CC#Cc1ccc2c(c1)[C@]1(C(=O)N2)[C@H](c2ccc(OCCO)cc2)N2[C@H](c3ccccc3)[C@H](c3ccccc3)OC(=O)[C@H]2[C@@H]1C(=O)N1CCN(c2ncccn2)CC1)C(=O)OC,1.55,0.722 (inactive),1.82 (inactive),3.83 (inactive),2.31,-0.0711 (inactive),0.0971,1.36,1.05,0.153,1.35,0.841,0.782,0.0768 (inactive),1.14,1.32,0.331,1.37,0.982,0.53
